Reference: PubChem BioAssay AID1159580 (chemical genetic matrix, 2015)
Screen size: about 5,500 compounds; about 2,000 (36%) were called active. Another 18% or so got no clear call; they are omitted. No stated cut-off is given here; in the data, active means normalized growth mostly below about 0.91 (no sharp cut-off); inconclusive means no clear call, values can overlap the other calls; inactive means mostly above about 0.92. The list shows a part of the results.

Test: chemical genetic growth profiling, strain panel (AID 1159580);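 further: tested at 20 µM; growth read once vehicle control cultures reached saturation at 30 °C; 1 = growth at the plate median or of vehicle wells; lower values mean less growth of the strain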
Conditions: S. cerevisiae deletion strains, growth OD

Measured: normalized growth

NC(CP(=O)(O)O)C(=O)O (centres undefined)
inactive: locus YAL040C, strain CLN3, active compounds read low 1.09 | locus YCL061C, strain MRC1 (second series), active compounds read low 0.998 | locus YER002W, strain NOP16, active compounds read low 1.03 | locus YNL153C, strain GIM3, active compounds read low 1.04 | locus YNL175C, strain NOP13, active compounds read low 1.01 | locus YNL197C, strain WHI3, active compounds read low 1.01 | locus YNL224C, strain SQS1, active compounds read low 1.01 | locus YOR083W, strain WHI5 (second series), active compounds read low 1.01 | locus YPL055C, strain LGE1, active compounds read low 1.02
